Test results as given in PubChem BioAssay (NCI).
Where “and” joins values, the source holds several entries; their conditions need not be identical. Equal values may be shown once. About 83,000 compounds went through this panel and 20% of them were active in at least one assay; those are over-represented in the sample as a whole.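 Compound tested at a single concentration for 48 hours in 96-well plates; a percent growth value below 10 was scored as active.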 Calls of active or inactive are those of the source.

What was measured:
Test in all cases: NCI-60 one-dose screen, 48 h (100 = growth as untreated, 0 = no growth, -100 = all killed)
Details in all cases: 10 µM unless noted
[1] = system: NCI-H23 lung
[2] = system: NCI-H226 lung
[3] = system: NCI-H322M lung
[4] = system: HOP-62 NSCLC
[5] = system: NCI-H460 lung
[6] = system: HOP-92 NSCLC
[7] = system: NCI-H522 lung
[8] = system: A549/ATCC NSCLC
[9] = system: 786-0 renal
[10] = system: COLO 205 colon
[11] = system: DU-145 prostate
[12] = system: K-562 leukemia
[13] = system: MALME-3M melanoma
[14] = system: MDA-MB-231 breast
[15] = system: RXF 393 renal
[16] = system: SF-268 CNS
[17] = system: SF-295 CNS
[18] = system: SF-539 CNS
[19] = system: UACC-257 melanoma
[20] = system: M14 melanoma

Measured: growth

C/C(=C\c1ccccc1)C(O)C(=O)c1nc2ccc([N+](=O)[O-])cc2[nH]c1=O (configuration not stated)
inactive: [1] 104% | [2] 88% | [3] 90.3% | [4] 81.4% | [5] 94.7% | [6] 78.9% | [7] 48.1% | [8] 85.7% | [9] 101% | [10] 111% | [11] 105% | [12] 85.8% | [13] 109% | [14] 90.8% | [15] 109% | [16] 98.1% | [17] 93.3% | [18] 102% | [19] 81.2% | [20] 92.3%

COc1cc(NCCCCCCCNC(C)C)c2nccc(C)c2c1
inactive: [1] 81.4% and 77.1% | [2] 90.9% and 75.7% | [3] 87% and 68.5% | [4] 73.6% and 72.1% | [5] 85.5% and 57.2% | [6] 39.3% and 75.6% | [7] 89.1% and 91.7% | [8] 95.1% and 90.6% | [9] 82.5% and 82.1% | [11] 102% and 91.4% | [13] 94.6% and 42.1% | [14] 68% and 62.9% | [15] 81.4% and 107% | [16] 93.2% and 82.1% | [17] 71.8% | [18] 91.5% and 73.1% | [19] 107% and 89.7%
53.8% (inactive) and -5.98% (active): [10]
54.8% (inactive) and 7.58% (active): [12]

Cc1onc(-c2c(F)cccc2Cl)c1-c1ncc(-c2ccc(Cl)cc2)o1
29.6% (inactive) and 3.17% (active): [5]
inactive: [1] 67% and 42.5% | [2] 76.9% and 58.4% | [3] 104% and 57% | [4] 78% and 53.4% | [6] 34.2% and 73% | [7] 35.1% | [8] 53.1% and 41.4% | [9] 73.9% and 31.6% | [10] 53.5% and 43.6% | [11] 97.2% and 50.2% | [12] 27.9% and 21.5% | [13] 60.2% and 46.6% | [14] 54.1% and 46.3% | [15] 89.9% and 52.7% | [16] 66.2% and 49.8% | [17] 43.8% and 42.2% | [18] 68% and 36.5% | [19] 22.5%

CN1C2C=CC(=O)C1C1C(=O)N(c3ccccc3)C(=O)C12 (configuration not stated)
active: [7] -8.8%
inactive: [1] 96.7% | [2] 105% | [3] 98.4% | [4] 91.2% | [5] 80.6% | [6] 32.3% | [8] 106% | [9] 93.5% | [10] 99.9% | [11] 37.3% | [12] 40.8% | [13] 82.5% | [14] 93.9% | [15] 59.1% | [16] 74.1% | [17] 99% | [18] 66.5% | [19] 81.8% | [20] 105%

O=C(Nc1ccccc1)OCC(CN1CCCCC1)OC(=O)Nc1ccccc1 (configuration not stated)
inactive: [1] 78.4% and 103% | [2] 96.6% and 89.9% | [3] 81% and 92.2% | [4] 83.6% and 110% | [5] 106% and 105% | [6] 76.4% | [7] 103% | [8] 94.1% and 94.4% | [9] 64% and 101% | [10] 98% | [11] 107% | [12] 89% | [13] 90.8% and 109% | [14] 30.7% and 79.2% | [15] 60% and 86.8% | [16] 79.2% and 94.7% | [17] 96.5% and 97.9% | [18] 87.5% and 96.2% | [19] 93.7% and 93.2%
